Shiga toxin inh = blocks Shiga toxin action in Vero cells. Vero cells, Shiga toxin protein synthesis inhibition reporter. hit rate 9.2% among 290,000. AID 2315. inhibition, % at 38.7 µM; in the data active = inhibition mostly above about 28%, no sharp cut-off; inactive = mostly below about 43%; also: 0% is about no effect
LmPK inhibitor = blocks Leishmania mexicana pyruvate kinase activity; Q27686; purified LmPK, Kinase-Glo ATP luminescence, 1 h; Potency, µM (titrated, usually from 57.5 µM), for the others: at the highest dose activity change, negative = inhibition, most hits filed as inhibitors; hit rate 0.37% among 290,000; also: potency is read from the fitted curve at half-maximal effect; % is scaled to controls: 0 for no effect and ±100 for the full control effect
Target sequence (Q27686 whole entry, looked up): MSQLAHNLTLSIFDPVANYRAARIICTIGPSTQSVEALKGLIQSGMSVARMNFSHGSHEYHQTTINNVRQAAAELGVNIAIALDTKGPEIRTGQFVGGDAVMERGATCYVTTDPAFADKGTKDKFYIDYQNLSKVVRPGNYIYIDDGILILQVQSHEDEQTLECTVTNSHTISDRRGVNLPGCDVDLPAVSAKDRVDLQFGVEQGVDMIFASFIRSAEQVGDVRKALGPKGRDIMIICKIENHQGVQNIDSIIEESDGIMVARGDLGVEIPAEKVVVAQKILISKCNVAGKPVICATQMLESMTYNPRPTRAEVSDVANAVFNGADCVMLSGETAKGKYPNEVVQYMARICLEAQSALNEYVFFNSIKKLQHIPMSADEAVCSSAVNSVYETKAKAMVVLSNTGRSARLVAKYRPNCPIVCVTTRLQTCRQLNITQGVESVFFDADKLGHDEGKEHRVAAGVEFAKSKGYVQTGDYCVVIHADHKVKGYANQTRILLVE
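Kinase-Glo luminescence read after 1 h RT reaction of 0.1 nM LmPK with 0.5 mM PEP and 0.1 mM ADP. Activity scaled between uninhibited and enzyme-free controls.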
TbPYK inhibitor = inhibitors of Trypanosoma brucei pyruvate kinase; TbPYK enzyme, Kinase-Glo Plus ATP luminescence, 45 min; Potency, µM (titrated, usually from 76.8 µM), for inactives: top-dose activity, negative = inhibition, most hits filed as inhibitors; hit rate 0.12% among 410,000; AID 624173; also: potency is read from the fitted curve at half-maximal effect; % is scaled to controls: 0 for no effect and ±100 for the full control effect; nearly all actives have a fitted effect of over 50% in size
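Luminescent Kinase-Glo Plus end-point after 45 min room-temperature reaction of T. brucei pyruvate kinase started with 130 uM ADP (final). Buffer TEA 50 mM pH 7.2 with KCl, MgCl2, BSA, Tween-20; titration-based qHTS with fitted concentration-effect curves.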
Sm TGR inh = inhibitors of Schistosoma mansoni thioredoxin glutathione reductase. Q962Y6. purified TGR, DTNB reduction, TNB absorbance 405 nm. Potency, µM (series often up to 114 µM), without a hit: at the highest dose activity change, negative = inhibition, actives largely listed as inhibitors. hit rate 3% among 360,000. AID 485364; also: potency is read from the fitted curve at half-maximal effect; % is scaled to controls: 0 for no effect and ±100 for the full control effect; nearly all actives have a fitted effect of over 60% in size
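TGR 20 nM + NADPH 100 uM (dispensed conc.), cpd preinc 15 min RT; start with NADPH (500 uM addition) then DTNB (15 mM addition). Kinetic TNB absorbance, 405 nm filter. Four-parameter Hill fit across titration.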
CHX counter = counter-screen for Shiga toxin inhibitors: cycloheximide protein synthesis inhibition | cell reporter, cycloheximide protein synthesis inhibition counterscreen | hit rate 12% among 300,000 | max response, %; in the data active = max response mostly above about 13%, no sharp cut-off; inactive = mostly below about 14%; also: read at 38.3 µM for the half of the compounds with a filed dose; 0% is about no effect
Giardia FBPA inh = Giardia lamblia aldolase inhibition | A8B2U2 | purified Giardia FBPA | Potency, µM (top dose mostly 59.6 µM), inactives show at the highest dose activity, negative = inhibition, hits mostly inhibitors | hit rate 0.71% among 290,000 | AID 2451; also: potency is read from the fitted curve at half-maximal effect; % is scaled to controls: 0 for no effect and ±100 for the full control effect; nearly all actives have a fitted effect of over 55% in size
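Giardia FBPA (40 nM reagent) was preincubated 10 min at RT with compound (up to 57.5 uM final), then substrate plus GAPDH/TPI/NAD/arsenate coupling system with diaphorase/resazurin was added; resorufin fluorescence (525/598 nm) was read after 20 min.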
An asterisk follows results filed as active; ? = inconclusive; nt = no result shown; + = active, no number; [ ] = remark or other dose. Many of the other results were omitted from the sample, so hits are more common in it than they were. Unless noted, calls follow the shape of the dose curve; as a rule, active = well fitted curve in the direction sought with a large enough effect; inconclusive = small, poorly fitted or top-dose-only effect, or another doubt; inactive = no such curve, though single readings can be large; an effect the other way counts as inactive or inconclusive.

SMILES	Shiga toxin inh	LmPK inhibitor	TbPYK inhibitor	Sm TGR inh	CHX counter	Giardia FBPA inh
CC1=NN(c2nc(-c3ccc(C)cc3)cs2)C(=O)C1N=Nc1cccc(O)c1 (stereo not drawn)	15	-5%	?	-1%	9	-4%
CC(=O)Oc1cccc(NC(=O)c2ccc3c(c2)C(=O)N(CC(C)C)C3=O)c1	128*	-1%	-13%	1%	28*	1%
Fc1ccc2[nH]c3c(NCc4ccccc4)ncnc3c2c1	-3	0%	1%	12%	1	8%
COc1cc(OC)c2c(C)c(CC(=O)NCc3ccccc3OC)c(=O)oc2c1	nt	nt	4%	-5%	nt	nt
O=Cc1ccccc1OCCCOc1cccc2cccnc12	56*	-4%	-20%	4%	24*	-12%
COc1ccccc1N1C(=O)NC(=O)/C(=C/c2ccc3c(c2)Cc2ccccc2-3)C1=O	45*	2%	-15%	32µM*	12	-7%
O=C(CN1C(=O)CCc2cc(S(=O)(=O)N3CCOCC3)ccc21)NCc1ccc(F)cc1	nt	nt	-4%	-16%	nt	nt
O=C(NN=C1CCCC1)c1cc(Br)ccc1O	43	1%	-5%	1%	23*	-15%
O=C(O)COc1ccccc1C(Nc1ccccn1)c1cc(Cl)c2cccnc2c1O (stereo not drawn)	-3	13%	52%	0.4µM*	-2	?
COc1cccc(OCc2cc(C(=O)N3CCN(C4CCCC4)CC3)no2)c1	33	2%	-1%	?	2	nt
Oc1cccc(-c2nc3ccccc3s2)c1	43*	-16%	?	8%	24*	-7%
CCOc1ccccc1NC(=O)CN1C(=O)CC(c2ccco2)Sc2ccccc21 (stereo not drawn)	nt	nt	-2%	-18%	nt	nt
O=c1cc(COc2ccc(Cl)c(Cl)c2)nc2sccn12	6	2%	0%	8%	20*	-1%
C#CCOc1ccc(C2C3=C(CC(C)(C)CC3=O)N(CC(=O)O)C3=C2C(=O)CC(C)(C)C3)cc1OC	13	1%	-8%	35µM*	-1	-6%
O=C(N/N=C/C(Cl)=C\c1ccccc1)c1cnccn1	132*	-5%	4%	9%	53*	-10%
CCc1ccc(N2C(=O)NC(=O)/C(=C/c3ccsc3)C2=O)cc1	9	-1%	nt	-18%	-2	-8%
O=[N+]([O-])c1ccc(S(=O)(=O)c2ccccc2)nc1	-26	5%	-15%	0.32µM*	-10	-15%
Cc1ccc(CONC(=O)c2ccc(OC(F)F)cc2)cc1	69*	-2%	0%	0%	24*	4%
O=C(Nc1cccc([N+](=O)[O-])c1)c1ccncc1	-7	-10%	-2%	-1%	-2	0%
O=C(O)CCc1ccc(-c2ccccc2)n1-c1cccc(Br)c1	nt	nt	-10%	16µM*	nt	nt
COC(=O)C/C=C\[C@@H](C)[C@@H](/C=N\OCC[C@H]1C=C[C@H](OC(C)=O)[C@@H](COC(C)=O)O1)NS(=O)(=O)c1ccc(C)cc1	nt	nt	nt	nt	nt	2%[12.9 µM]
O=C1CC(c2ccc(O)cc2)Oc2cc(O)ccc21 (stereo not drawn)	nt	nt	4%	nt	nt	nt
O=C(Cc1cccs1)N=Nc1c(O)[nH]c2ccc(Br)cc12	-4	-1%	2%	9%	-2	6%
Brc1ccc(-c2nc(-c3ccccn3)no2)o1	-6	32µM*	-13%	0%	14*	7%
O=C1C[C@@H](c2ccc(O[C@@H]3O[C@H](CO)[C@@H](O)[C@H](O)[C@H]3O)cc2)Oc2cc(O)ccc21	+	-3%	2%	-9%	20*	4%
SMILES	Shiga toxin inh	LmPK inhibitor	TbPYK inhibitor	Sm TGR inh	CHX counter	Giardia FBPA inh
O=[N+]([O-])c1ccc(C=NNc2ccccc2)cc1	nt	nt	1%	nt	nt	nt
COCCNc1oc(-c2ccco2)nc1S(=O)(=O)c1ccccc1	-7	-3%	-15%	50µM*	9	nt
CCCC/C=C/C(NC(=O)c1ccco1)c1ccccc1 (stereo not drawn)	nt	nt	nt	nt	nt	7%
Cc1cc(NC(=O)C(C)SCC(=O)NCc2ccc(F)cc2)no1 (stereo not drawn)	nt	nt	4%	-19%	nt	nt
CCCCn1c(-c2csc3c2CCCC3)n[nH]c1=S	37	13µM*	?	7%	22	1%
CCC(=O)NC[C@H](Cc1ccc(OCCc2nc(-c3ccccc3)oc2C)cc1)N/C(C)=C\C(=O)c1ccc(C(F)(F)F)cc1	15	nt	nt	nt	11	-21%
CC1(C(=O)Nc2cnc3ccccc3c2)CCN1C(=O)CC(c1ccccc1)c1ccccc1 (stereo not drawn)	nt	nt	-16%	nt	nt	nt
COc1cccc(COc2cc3ccccc3nc2C)c1	58*	-4%	2%	10%	17*	-10%
COc1c(C=O)c2c(c(OC)c1OC)-c1ccc(OC)c(=O)cc1C(NC(C)=O)CC2 (stereo not drawn)	nt	nt	-8%	nt	nt	nt
COc1ccc(/C=C2\SC(=O)N(CCNC(=O)C3CSC4(C)CCC(=O)N34)C2=O)cc1 (stereo not drawn)	nt	nt	-5%	-2%	nt	nt
CC(=O)N(C)c1ccc(N2CCOCC2)c2c1C(=O)c1ccccc1C2=O	nt	nt	-1%	nt	nt	nt
Cc1cc(F)ccc1N1CCC(N2CCN(C(C)C)C(CCO)C2)CC1 (stereo not drawn)	-11	6%	7%	40µM*	0	0%
CC(C)(C)c1ccc(C(=O)NCCCNC(=O)c2ccco2)cc1	4	10%	0%	48%	-2	2%
CC(C)c1nnc(SCC(=O)Nc2ccc3c(c2)OCO3)n1C	15	1%	-5%	3%	-2	0%
CC1CCN(S(=O)(=O)c2ccc3c(c2)c(=O)c(C(=O)N2CCN(c4cccc(Cl)c4)CC2)cn3C)CC1	nt	nt	-3%	-3%	nt	nt
c1ccc(-c2ccc(-c3csnn3)cc2)cc1	57*	-7%	-1%	4%	33*	4%
COc1ccc(Cc2nc(C(=O)Nc3ccccc3)cs2)cc1	52*	0%	4%	7%	39*	1%
Cc1cccnc1CCNC(=O)c1ccc(OC2CCN(Cc3ccccn3)CC2)cc1	60	-11%	10%	-30%	18*	nt
COc1cccc(C(=O)N2c3nc(-c4ccco4)nn3C3(CCCCC3)[C@@H]3CCCC[C@@H]32)c1	nt	nt	-18%	7.9µM*	nt	nt
Cc1cc(C(=O)CN2C(=O)NC3(CCCCC3C)C2=O)c(C)n1Cc1cccs1 (stereo not drawn)	75*	8%	-9%	-11%	101*	-1%
Oc1ccccc1/C=N/NC(=S)NC1CC2CCC1C2 (stereo not drawn)	45*	6%	-7%	1%	32*	10%
COc1cc(Cl)c(C)cc1NC(=O)c1cc2c(Cl)nc3ccc(C)cc3c2s1	nt	nt	7%	-10%	nt	nt
COc1ccc(NC(=O)c2ccc(-c3nc(CSc4ccc(C)cc4)c(C)o3)cc2)cc1Cl	nt	nt	1%	-7%	nt	nt
COc1ccc(-n2c(SCC(=O)NCc3ccc(F)cc3)nc3c([nH]c4ccccc43)c2=O)cc1	nt	nt	2%	9%	nt	nt
Cc1ccc(/C=C/C(=O)Nc2ccccc2C(N)=O)cc1	63*	-17%	-3%	5%	46*	-1%
